Reference: PubChem BioAssay (Tox21)
Inconclusive results are not listed. Entries that show only a call come without a potency. Calls of active or inactive are those of the source. The call rests on the fitted dose curve.
Potency means the concentration at half of the fitted maximal effect.

What follows are compounds tested against Progesterone receptor (Homo sapiens) (UniProt P06401) (assay: qHTS assay to identify small molecule agonists of the progesterone receptor (PR) signaling pathway (AID 1346784; further: nearly all actives have a fitted effect of over 30% in size)). Conditions: PR-UAS-bla HEK293T, beta-lactamase FRET ratio, 16 h; series mostly up to 92.4 µM.
Sequence of Progesterone receptor (Homo sapiens) (P06401 whole entry, looked up): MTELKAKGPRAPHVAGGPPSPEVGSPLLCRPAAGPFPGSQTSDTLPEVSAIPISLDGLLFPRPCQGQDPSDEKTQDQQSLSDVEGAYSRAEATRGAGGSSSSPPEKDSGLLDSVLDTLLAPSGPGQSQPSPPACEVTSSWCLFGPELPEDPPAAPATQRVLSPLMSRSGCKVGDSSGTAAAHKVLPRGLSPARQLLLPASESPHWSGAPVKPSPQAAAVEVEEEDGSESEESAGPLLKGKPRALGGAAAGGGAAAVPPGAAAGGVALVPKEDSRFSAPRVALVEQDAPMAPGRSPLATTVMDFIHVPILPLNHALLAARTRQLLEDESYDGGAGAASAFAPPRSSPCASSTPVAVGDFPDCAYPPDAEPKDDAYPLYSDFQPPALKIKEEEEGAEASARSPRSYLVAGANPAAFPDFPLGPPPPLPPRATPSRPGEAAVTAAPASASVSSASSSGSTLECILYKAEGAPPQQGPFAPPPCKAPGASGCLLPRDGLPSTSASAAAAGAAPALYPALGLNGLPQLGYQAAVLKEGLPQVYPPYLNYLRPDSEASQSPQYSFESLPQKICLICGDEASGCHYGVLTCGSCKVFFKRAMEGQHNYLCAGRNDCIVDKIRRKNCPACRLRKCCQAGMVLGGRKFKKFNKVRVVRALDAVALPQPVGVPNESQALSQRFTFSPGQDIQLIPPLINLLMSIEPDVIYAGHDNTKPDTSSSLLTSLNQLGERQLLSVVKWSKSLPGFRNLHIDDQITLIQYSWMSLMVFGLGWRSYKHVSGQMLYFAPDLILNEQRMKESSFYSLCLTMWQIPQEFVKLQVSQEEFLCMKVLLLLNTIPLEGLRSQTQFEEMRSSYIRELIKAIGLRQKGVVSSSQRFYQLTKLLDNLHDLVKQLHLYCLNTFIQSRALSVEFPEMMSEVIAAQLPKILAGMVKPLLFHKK
Text: U.S. Tox21 Program National Center for Advancing Translational Sciences [NCATS] NIH Chemical Genomics Center [NCGC] U.S. Environmental Protection Agency [EPA] National Institutes of Environmental Health Sciences [NIEHS] National Toxicology Program [NTP] U.S. Food and Drug Administration [FDA] […] Endocrine disrupting chemicals (EDCs) and their interactions with steroid hormone receptors like PR causes disruption of normal endocrine function. To identify the compounds that activate PR signaling, a PR-UAS-bla GripTite cell line i.e. PR-UAS-bla HEK 293T (Invitrogen, Carlsbad, CA, USA) containing a beta-lactamase reporter gene under the control of an Upstream Activator Sequence (UAS) was used to screen Tox21 10K compound library.
Tox21 Assay Protocol Summary: PR-UAS-bla HEK 293T cells were dispensed at 3,000 cells/5 uL of assay medium containing 2% charcoal stripped FBS per well into black wall/clear-bottom 1536-well plates using a Multidrop Combi (ThermoFisher Scientific, Waltham, MA) dispenser. After the assay plates were incubated at a 37C and 5% CO2 for 6hr, 23 nL of compounds dissolved in DMSO, positive controls or DMSO only was transferred to the assay plate by a Pintool station (Kalypsys, San Diego, CA). The plates were incubated at 37C and 5% CO2 for 16hr. Then 1 uL of LiveBLAzer B/G FRET substrate was added using a BioRAPTR FRD (Flying Reagent Dispenser, Aurora Discovery, San Diego, CA). After the plates were incubated at room temperature for 2 hours, fluorescence intensity was measured by an Envision plate reader (PerkinElmer, Shelton, CT).
In the case of `CCCCCCCCCOC(C)=O`, the Potency is reported as “inactive”. `CCOCCn1c(C2CCN(CCc3ccc(C(C)(C)C(=O)O)cc3)CC2)nc2ccccc21` was tested, and the Potency was “inactive”. For `CCc1c2c(nc3ccc(OC(=O)N4CCC(N5CCCCC5)CC4)cc13)-c1cc3c(c(=O)n1C2)COC(=O)[C@]3(O)CC`, the Potency was “inactive”. `C=CCCCCCCCCCCCCCCCC` was tested, and the Potency was 733 nM (active). With `CCCCC(CC)C(=O)OCCOCCOCCOCCOC(=O)C(CC)CCCC` (stereo not given) the Potency was “inactive”. For `CC1=CC(O)CC(C)(C)C1` (stereo not given), the Potency was “inactive”. With `CC(C)CCCC(=O)O` the Potency was “inactive”. In the case of `Fc1c(F)c(F)c(Br)c(F)c1F`, the Potency is reported as “inactive”. `O=C(O)Cc1ccc(-c2ccccc2)cc1` was tested, and the Potency was “inactive”. For `Nc1ccc(C(=O)OCCCOC(=O)c2ccc(N)cc2)cc1`, the Potency was “inactive”. `CN1CCCN=C1/C=C/c1cccs1` was tested, and the Potency was “inactive”. `CC(C)C(OC(=O)c1ccccc1)C(C)(C)COC(=O)c1ccccc1` (stereo not given) was tested, and the Potency was “inactive”. In the case of `Cc1nc2ccccn2c(=O)c1CCN1CCC(C(=O)c2ccc(F)cc2)CC1`, the Potency is reported as “inactive”. `O=C(O)c1c(O)c(-c2ccccc2)nc2ccccc12` was tested, and the Potency was “inactive”. `CC(=O)[C@H]1CC[C@H]2[C@@H]3C[C@H](C)C4=CC(=O)CC[C@]4(C)[C@H]3[C@@H](O)C[C@]12C` was tested, and the Potency was 6.7 nM (active). In the case of `NC(=O)Nc1ccc(Cl)cc1`, the Potency is reported as “inactive”. With `CCCOC(=O)c1ccc(N)cc1` the Potency was “inactive”. `O=C(O)c1cccnc1C(=O)O` was tested, and the Potency was “inactive”. In the case of `O=C(OCCOCCO)c1ccccc1Nc1cccc(C(F)(F)F)c1`, the Potency is reported as “inactive”. `CC(CCc1ccc2c(c1)OCO2)NN` (stereo not given) was tested, and the Potency was “inactive”. For `CCC(C(=O)OCCOCCN(CC)CC)c1ccccc1` (stereo not given), the Potency was “inactive”. `CC(Cl)C(Cl)Cl` (stereo not given) was tested, and the Potency was “inactive”. With `CCNC(=O)N1CCN(CCCC(c2ccc(F)cc2)c2ccc(F)cc2)CC1` the Potency was “inactive”. With `CCCCCCCCCCCC(=O)[O][Sn]([CH2]CCC)([CH2]CCC)[O]C(=O)CCCCCCCCCCC` the Potency was “inactive”. For `CC(=O)Nc1ccc(N)cc1`, the Potency was “inactive”. For `c1cnc2c(n1)CCCC2`, the Potency was “inactive”. `NC(=O)N(O)[C@@H]1C=C[C@H](Oc2cccc(Oc3ccc(F)cc3)c2)C1` was tested, and the Potency was “inactive”. With `Nc1nccs1` the Potency was “inactive”. In the case of `CN(C(=O)C(Cl)Cl)c1ccc(OC(=O)c2ccco2)cc1`, the Potency is reported as “inactive”. For `CCN(Cc1cccc(S(=O)(=O)O)c1)c1ccc(C(=C2C=CC(=[N+](CC)Cc3cccc(S(=O)(=O)[O-])c3)C=C2)c2ccccc2)cc1`, the Potency was “inactive”. For `CCOC(=O)OCC`, the Potency was “inactive”. With `CCCOc1ccc(S(=O)(=O)N2CCN(CC)CC2)cc1-c1nc2c(CC)n(Cc3ccccn3)nc2c(=O)[nH]1` the Potency was “inactive”. In the case of `COC(=O)c1cc(S(N)(=O)=O)ccc1OC`, the Potency is reported as “inactive”. `C[N+](C)(C)CCOC(N)=O` was tested, and the Potency was “inactive”. With `CCC(C)(O)CCC=C(C)C` (stereo not given) the Potency was “inactive”. In the case of `O=C1OCCN1/N=C/c1ccc([N+](=O)[O-])o1`, the Potency is reported as “inactive”. For `O=C(/C=C/c1ccccc1)OCCCc1ccccc1`, the Potency was “inactive”. With `C=CC(=O)NCOCC(C)C` the Potency was “inactive”. With `CCc1cccc(N(C)C(N)=Nc2cccc3ccccc23)c1` the Potency was “inactive”. In the case of `Nc1ccc(S(=O)(=O)O)c(N)c1`, the Potency is reported as “inactive”.
